Source: PubChem BioAssay (NCATS)
Records with an inconclusive call do not appear. A number with no mark means an inactive call. Calls of active or inactive are those of the source. Calls come from the whole dose curve; as a rule, active = well fitted activation curve with a large enough effect; inconclusive = small, poorly fitted or top-dose-only effect; inactive = flat fitted curve, though single readings scatter.

Test: Cellular Toxicity (caspase-3) H-4-II-E (AID 663);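 note: cells exposed to compound for 16 hr before readout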
Details: H-4-II-E rat hepatoma, scaled: DMSO 0%, 100 µM tamoxifen 100%; at 92.2 µM (top of the series)
In short: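 Caspase 3/7 activation measured in H-4-II-E cells in complete culture medium after 16 hr treatment at 37 °C, using luciferase-coupled substrate readout; AC50 values come from Hill-equation fits of normalized concentration-response data.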

| SMILES | caspase-3 activation |
| --- | --- |
| Nc1cccc(N)c1 | 0.606% |
| O=CNc1ccccc1 | 0.272% |
| O=[N+]([O-])c1cccc(Cl)c1 | 0.41% |
| ON=C1CCCCC1 | 1.35% |
| C=C(C)C(N)=O | -0.402% |
| Cc1cc(C)c(N)cc1C | -1.64% |
| Nc1c(Cl)cc(Cl)cc1Cl | 2.86% |
| C1COC1 | 1.05% |
| Nc1ccc(F)cc1F | -0.359% |
| CNc1ccccc1 | 0.262% |
| CCc1ccccc1O | -0.213% |
| CCOC(=O)OCC | -0.0213% |
| CCCOCC(C)O (centres undefined) | -0.784% |
| O=[N+]([O-])c1c(Cl)cc(Cl)cc1Cl | 0.356% |
| CNC(=O)c1ccccc1 | -1.03% |
| CCCC(Cl)CCCC(Cl)CCC(Cl)CCC(Cl)CCC(Cl)CCCC(Cl)CCC (centres undefined) | 0.272% |
| Cc1cccc(C(=O)O)c1 | -1.62% |
| O=[N+]([O-])c1ccc(Cl)cc1Cl | 1.21% |
| Nc1cccc(C(F)(F)F)c1 | -0.107% |
| CC(=O)c1nccs1 | 1.15% |

| SMILES | caspase-3 activation |
| --- | --- |
| Cc1ccc2cccnc2c1 | -0.588% |
| CCN(C(=O)N(CC)c1ccccc1)c1ccccc1 | 2.86% |
| O=[N+]([O-])c1ccc2nc[nH]c2c1 | 2.59% |
| CCCCC(CC)COCC1CO1 (centres undefined) | -0.156% |
| O=C(O)c1ccccc1[N+](=O)[O-] | 1.85% |
| O=Cc1cccc(Br)c1 | 2.2% |
| C=CCn1c(=O)n(CC=C)c(=O)n(CC=C)c1=O | 0.22% |
| Cc1ccc(Br)cc1 | 0.265% |
| Cc1ccc(C)c([N+](=O)[O-])c1 | -0.213% |
| Nc1nc(CC(=O)O)cs1 | 0.956% |
| CC1=C(/C=C/C(C)=C/C=C/C(C)=C\C=O)C(C)(C)CCC1 | 113% (active) |
| Cc1ccccc1C#N | 1.11% |
| C=C(C)C(=O)OCCCCCCCCCC | -0.285% |
| CCOc1cccc(N)c1 | 1.28% |
| OC/C(Br)=C(\Br)CO | -0.67% |
| CCCCCCCCC/C=C/CC1CC(=O)OC1=O (centres undefined) | 1.69% |
| C=CC(=O)OCCCC | -0.465% |
| CCCCCCCN | 2.21% |
| c1ccc(Nc2ccccc2)cc1 | 0.361% |
| O=c1[nH][nH]c(=O)c2cc([N+](=O)[O-])ccc12 | -0.659% |

Test: Cellular Toxicity (caspase-3) Hek293 (AID 664);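 note: cells exposed to compound for 16 h at 37 °C before readout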
Details: HEK293 caspase-3 activation, DMSO = 0%, 100 µM tamoxifen = 100%; at 92.2 µM (top of the series)
In short: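 Luminescent Caspase-Glo 3/7 readout (aminoluciferin release) in HEK293 cells after 16 h compound treatment, 37 °C. Normalization: DMSO = basal, 100 uM tamoxifen = 100% stimulation. Concentration-response fitted with standard Hill equation for AC50.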

| SMILES | caspase-3 activation |
| --- | --- |
| Nc1cccc(N)c1 | -1.72% |
| O=CNc1ccccc1 | 1.41% |
| O=[N+]([O-])c1cccc(Cl)c1 | -2.38% |
| ON=C1CCCCC1 | 2.27% |
| C=C(C)C(N)=O | -0.593% |
| Cc1cc(C)c(N)cc1C | 2.78% |
| Nc1c(Cl)cc(Cl)cc1Cl | -0.377% |
| C1COC1 | -1.66% |
| Nc1ccc(F)cc1F | 0.487% |
| CNc1ccccc1 | -1.03% |
| CCc1ccccc1O | -1.55% |
| CCOC(=O)OCC | -2.59% |
| CCCOCC(C)O (centres undefined) | -1.05% |
| O=[N+]([O-])c1c(Cl)cc(Cl)cc1Cl | -0.873% |
| CNC(=O)c1ccccc1 | -0.658% |
| CCCC(Cl)CCCC(Cl)CCC(Cl)CCC(Cl)CCC(Cl)CCCC(Cl)CCC (centres undefined) | -1.03% |
| Cc1cccc(C(=O)O)c1 | -3.34% |
| O=[N+]([O-])c1ccc(Cl)cc1Cl | 1.91% |
| Nc1cccc(C(F)(F)F)c1 | 2.75% |
| CC(=O)c1nccs1 | 4.27% |

| SMILES | caspase-3 activation |
| --- | --- |
| Cc1ccc2cccnc2c1 | 5.55% |
| CCN(C(=O)N(CC)c1ccccc1)c1ccccc1 | 0.606% |
| O=[N+]([O-])c1ccc2nc[nH]c2c1 | 0.287% |
| CCCCC(CC)COCC1CO1 (centres undefined) | -2.33% |
| O=C(O)c1ccccc1[N+](=O)[O-] | 2.82% |
| O=Cc1cccc(Br)c1 | 4.91% |
| C=CCn1c(=O)n(CC=C)c(=O)n(CC=C)c1=O | -1.6% |
| Cc1ccc(Br)cc1 | 0.98% |
| Cc1ccc(C)c([N+](=O)[O-])c1 | 0.434% |
| Nc1nc(CC(=O)O)cs1 | -1.7% |
| Cc1ccccc1C#N | -1.44% |
| C=C(C)C(=O)OCCCCCCCCCC | 2.37% |
| CCOc1cccc(N)c1 | -0.477% |
| OC/C(Br)=C(\Br)CO | 0.816% |
| CCCCCCCCC/C=C/CC1CC(=O)OC1=O (centres undefined) | 5.74% |
| C=CC(=O)OCCCC | 0.453% |
| CCCCCCCN | -0.824% |
| c1ccc(Nc2ccccc2)cc1 | -0.415% |
| O=c1[nH][nH]c(=O)c2cc([N+](=O)[O-])ccc12 | 4.2% |
